A selection: hits, their analogues and other compounds. The true share with any hit is near 3%.
PMP22 txn: Cell-based coincidence reporter assay to measure PMP22 gene transcription in S16 Pmp22-F2sN cells - Primary screen; S16 Pmp22-F2sN Schwann cells, FLuc/NLuc coincidence luminescence, 24 h; Potency, µM (series often up to 57.5 µM), for the others: top-dose activity change, negative = inhibition, most hits filed as inhibitors; actives 2% (n = 43,000); AID 1508649, 2021; active = clear falling dose curves in both reporters; inconclusive = both reporters move, but less clearly or upward; inactive = either reporter flat; the % is the NLuc reporter signal; note: potency is the fitted concentration of half-maximal effect; % is set by controls: 0 for no effect and ±100 for the full control effect
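Rat S16 Pmp22-F2sN cells, 500-1,000/well in phenol red-free DMEM + 10% FBS, compound-treated 24 h (37C, 5% CO2). Luminescence: FLuc read, Stop&Glo added, NLuc read.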
p53null 32C kill: qHTS Screen for Compounds that Selectively Target Cancer Cells with p53 Mutations: Cytotoxicity of p53 Null Cells at the Permissive Temperature; actives 0.62% (n = 55,000); H1299-neo p53 null cells, ATP luminescence, 24 h, 32C; Potency, µM (titrated, usually from 46.1 µM), without a hit: top-dose activity change, negative = cytotoxicity, hits mostly cytotoxic;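 note: potency is the fitted concentration of half-maximal effect; 0% = DMSO only and -100% = full killing by 100 µM tamoxifen; nearly all actives have a fitted effect of over 55% in size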
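Cytotoxicity: H1299-neo (no p53), 32C, 24 h treatment. Concentrations up to 46 uM. Readout cellular ATP, luminescence. Normalization to DMSO basal and tamoxifen 100 uM maximal kill.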
mTORC1 inh: Acumen qHTS Assay for Inhibitors of the mTORC1 Signaling Pathway in MEF (Tsc2-/-, p53-/-) Cells: Sytravon | Tsc2-/- p53-/- MEF, phospho-rpS6 immunofluorescence/PI, 24 h | Potency, µM (highest dose often 38.3 µM), for inactives: top-dose activity change, negative = inhibition, hits mostly inhibitors | actives 0.78% (n = 44,000);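 note: potency is the fitted concentration of half-maximal effect; plate controls were DMSO for no effect and rapamycin for full effect; nearly all actives have a fitted effect of over 50% in size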
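Compounds act on Tsc2-/-, p53-/- fibroblasts carrying an empty vector for 24 h before fixation and dual staining for phospho-S6 and DNA (propidium iodide). Values are percentages of cells above a rapamycin-defined pS6/PI threshold.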
GALC G270D up: A Novel Cell-Based Assay to Identify Small Molecules for B -Galactocerebrosidase; P54803; 145M-Twi-hGALC-G270D cells (Twitcher mouse brain line with human GALC G270D), HMU-beta-Gal fluorescence, 48 h; Potency, µM (top dose mostly 57.5 µM), usual class: activators; actives 0.1% (n = 45,000); note: potency is the fitted concentration of half-maximal effect; 0% is about no effect; nearly all actives have a fitted effect of over 65% in size
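Fluorescence readout: HMU-β-gal cleavage by mutant GALC (0.1 mM final, citrate/phosphate pH 5.2 with 1 mg/mL taurocholate), stopped with carbonate/bicarbonate plus Triton X-100. Cells: murine Twitcher 145M-Twi expressing human G270D GALC; qHTS for activators.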
S16 F2sN tox: Cell viability qHTS assay in S16 Pmp22-F2sN cells. AID 1508642, 2021. actives 0.48% (n = 43,000). Potency, µM (highest dose often 57.5 µM), for the others: at the top dose activity change, negative = cytotoxicity, hits mostly cytotoxic. S16 Pmp22-F2sN Schwann cells (luciferase reporters placed in the Pmp22 gene) viability, CellTiter-Glo, 24 h; note: potency is the fitted concentration of half-maximal effect; % is set by controls: 0 for no effect and ±100 for the full control effect; nearly all actives have a fitted effect of over 65% in size
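Rat S16 Schwann reporter line, 24 h treatment with library compounds delivered at 23 nL per well. Cell viability by CellTiter-Glo luminescence.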
p53null 39C kill: qHTS Screen for Compounds that Selectively Target Cancer Cells with p53 Mutations: Cytotoxicity of p53 Null Cells at the Nonpermissive Temperature; Potency, µM (series often up to 46.1 µM), without a hit: at the top dose activity, negative = cell killing, actives largely listed as cytotoxic; H1299 p53-null (neo) cells, 39C, ATPlite viability, 24 h; actives 0.97% (n = 55,000); AID 904, 2007;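 note: potency is the fitted concentration of half-maximal effect; 0% = DMSO only and -100% = full killing by 100 µM tamoxifen; nearly all actives have a fitted effect of over 50% in size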
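Concentration-response (up to 46 uM) was run for 24 h at the nonpermissive 39C on H1299-p53A138V or H1299-neo cells. ATP content was measured with ATPlite luminescence. AC50 values were Hill-modeled after normalizing between DMSO and 100 uM tamoxifen killing.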
NLuc sat counter: Biochemical NLuc saturation counterscreen for small molecule modulators of PMP22 gene expression - Nano-Glo assay | shares compounds with PMP22 txn | Secreted NLuc enzyme (filtered S16 cell medium), Nano-Glo luminescence | Potency, µM (series often up to 57.5 µM), inactives show at the highest dose activity change, negative = inhibition, hits mostly inhibitors | actives 4% (n = 690) | AID 1508638, 2021; note: potency is the fitted concentration of half-maximal effect; % is set by controls: 0 for no effect and ±100 for the full control effect
NLuc Km ctr: Biochemical coelenterazine-based NLuc counterscreen for small molecule modulators of PMP22 gene expression - Km assay; shares compounds with PMP22 txn; secreted NLuc enzyme, coelenterazine luminescence, Km conditions; Potency, µM (doses to about 57.5 µM), for the others: at the highest dose activity change, negative = inhibition, actives largely listed as inhibitors; actives 5% (n = 690); AID 1508639, 2021; note: potency is the fitted concentration of half-maximal effect; % is set by controls: 0 for no effect and ±100 for the full control effect
FLuc ctr PMP22: Biochemical FLuc counterscreen for small molecule modulators of PMP22 gene expression; shares compounds with PMP22 txn; purified P. pyralis FLuc, luminescence, 10 min; Potency, µM (titrated, usually from 57.5 µM), for the others: top-dose activity, negative = inhibition, usual class: inhibitors; 690 tested, under 10 active; note: % of control where 0% means no effect
Target sequence (P08659 whole entry, looked up): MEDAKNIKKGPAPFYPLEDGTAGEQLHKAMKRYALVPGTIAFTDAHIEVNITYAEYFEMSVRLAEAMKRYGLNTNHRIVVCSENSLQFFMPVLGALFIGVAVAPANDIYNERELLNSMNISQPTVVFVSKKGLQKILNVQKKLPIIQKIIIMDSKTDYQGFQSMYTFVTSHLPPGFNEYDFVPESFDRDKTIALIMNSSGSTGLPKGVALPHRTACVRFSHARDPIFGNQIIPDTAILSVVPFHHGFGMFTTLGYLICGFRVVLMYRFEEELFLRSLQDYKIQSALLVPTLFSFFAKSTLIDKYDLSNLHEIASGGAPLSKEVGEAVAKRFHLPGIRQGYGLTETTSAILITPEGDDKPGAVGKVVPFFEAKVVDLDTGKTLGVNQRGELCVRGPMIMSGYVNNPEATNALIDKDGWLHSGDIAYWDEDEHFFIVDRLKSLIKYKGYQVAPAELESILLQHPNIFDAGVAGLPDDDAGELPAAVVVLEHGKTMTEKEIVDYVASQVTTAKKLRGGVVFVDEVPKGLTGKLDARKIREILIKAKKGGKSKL
S16 F2sN tox cnf: Cell viability qHTS assay in S16 Pmp22-F2sN cells - Confirmatory screen. shares compounds with PMP22 txn. Potency, µM (titrated, usually from 57.5 µM), inactives show at the highest dose activity change, negative = viability loss, most hits filed as cytotoxic. S16 Schwann cells viability, CellTiter-Glo ATP luminescence, 24 h. actives 7% (n = 690); note: potency is the fitted concentration of half-maximal effect; % is set by controls: 0 for no effect and ±100 for the full control effect
PMP22 txn conf: Cell-based coincidence reporter assay to measure PMP22 gene transcription in S16 Pmp22-F2sN cells - Confirmatory screen | AID 1508646, 2021 | S16 Schwann cells Pmp22-F2sN, dual luciferase, 24 h | Potency, µM (series often up to 57.5 µM), without a hit: top-dose activity change, negative = inhibition, most hits filed as inhibitors | actives 22% (n = 690) | shares compounds with PMP22 txn; active = clear falling dose curves in both reporters; inconclusive = both reporters move, but less clearly or upward; inactive = either reporter flat; the % is the FLuc reporter signal; note: potency is the fitted concentration of half-maximal effect
PMP22 prot conf: Cell-based HiBiT reporter assay to measure PMP22 protein expression in S16 Pmp22-HiBiT cells - Confirmatory screen. shares compounds with PMP22 txn. S16 Schwann cells Pmp22-HiBiT, luminescence, 48 h. Potency, µM (highest dose often 27.9 µM), inactives show at the highest dose activity change, negative = inhibition, hits mostly inhibitors. 95 tested, under 10 active
Target sequence (P25094 whole entry, looked up): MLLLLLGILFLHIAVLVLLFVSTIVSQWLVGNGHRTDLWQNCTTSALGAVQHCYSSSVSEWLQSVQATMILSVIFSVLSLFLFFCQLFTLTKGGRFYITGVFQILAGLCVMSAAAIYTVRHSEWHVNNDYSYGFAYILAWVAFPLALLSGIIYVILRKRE
Active calls of the source: *; i = inactive; ? = inconclusive; nt = no result shown. Unless noted, calls come from the whole dose curve; as a rule, active = well fitted curve in the direction sought with a large enough effect; inconclusive = small, poorly fitted or top-dose-only effect, or another doubt; inactive = no such curve, though single readings can be large; an effect the other way counts as inactive or inconclusive.

SMILES	PMP22 txn	p53null 32C kill	mTORC1 inh	GALC G270D up	S16 F2sN tox	p53null 39C kill	NLuc sat counter	NLuc Km ctr	FLuc ctr PMP22	S16 F2sN tox cnf	PMP22 txn conf	PMP22 prot conf
N=c1n(CCO)c2ccccc2n1CCOc1ccc(F)cc1	nt	-2%	?	nt	nt	-3%	nt	nt	nt	nt	nt	nt
COc1ccc(Nc2nc3c(S(=O)(=O)c4ccccc4)nnn3c3ccc(Cl)cc23)cc1	8.9µM*	?	-9%	i	?	-25%	0%	5%	1%	?	14µM*	?
COc1ccc(CCNc2nc3c(c(=O)n(C)c(=O)n3C)n2Cc2ccc(F)cc2)cc1OC	10µM*	5%	-18%	i	?	-7%	?	?	10%	-23%	-26%	nt
CCc1ccc2ncc(C(=O)c3ccc(C)c(C)c3)c(N3CCC(C(N)=O)CC3)c2c1	13µM*	17%	-1%	i	-8%	?	5.4µM*	7.7µM*	-1%	-13%	?	nt
O=C(Nc1ccc(Br)cc1F)N1CC=C(c2c[nH]c3ccccc23)CC1	?	15%	0%	i	-10%	25%	-13%	?	-12%	10%	-17%	nt
COc1ccc(-n2nc3c(N4CCCC(C(=O)NCc5ccccc5C)C4)nnc(C)c3c2C)cc1 (stereo not drawn)	13µM*	?	5.2µM*	i	25µM*	16µM*	-3%	-1%	0%	22µM*	?	nt
COc1ccc(CC(=O)Nc2ccc(-c3noc(-c4ccc(Cl)cc4)n3)cc2)cc1	nt	6%	nt	nt	nt	19%	nt	nt	nt	nt	nt	nt
CCc1ccccc1NS(=O)(=O)c1ccc2[nH]cc(C(=O)N(CC(C)C)CC(C)C)c(=O)c2c1	3%	-6%	-6%	i	0%	-6%	nt	nt	nt	nt	nt	nt
COc1cccc(-c2cc(C(=O)Nc3cc(OC)c(OC)c(OC)c3)on2)c1	3.9µM*	2%	-1%	i	?	-8%	?	11µM*	-13%	-6%	18µM*	nt
COc1ccc2nc(SCc3cccc(C)c3)nc(C)c2c1	nt	65%	nt	nt	nt	nt	nt	nt	nt	nt	nt	nt
Cc1ccc(-n2nc3c(N4CCC(C(=O)NC(C)c5ccccc5)CC4)nnc(C)c3c2C)cc1 (stereo not drawn)	-4%	-88%	-1%	i	-10%	?	nt	nt	nt	nt	nt	nt
Cn1c(=O)c2c(nc(NCc3ccccc3)n2Cc2ccccc2Cl)n(C)c1=O	-3%	2%	7%	i	?	-15%	nt	nt	nt	nt	nt	nt
CC1(C)S/C(=N/N=C/c2ccco2)NC1=O	nt	-9%	nt	nt	nt	0%	nt	nt	nt	nt	nt	nt
Cc1sc2c(c1C)c(=O)n(CCc1ccccc1)c(=O)n2Cc1ccc(C(C)(C)C)cc1	4%	-1%	-2%	i	11%	-10%	nt	nt	nt	nt	nt	nt
CCN(CC)CCCNC(=O)c1ccc2c(c1)sc1nc(-c3ccc(C)cc3)cn12	10µM*	4%	6%	i	?	1%	?	?	15µM*	15µM*	15µM*	nt
O=C(CCS(=O)(=O)c1nc(-c2cccs2)cc(C(F)(F)F)n1)Nc1ccc(F)c(Cl)c1	15µM*	42%	-13%	i	?	?	-6%	?	4%	?	13µM*	?
Cc1ccc(O)c(-c2n[nH]c3c2C(c2ccc(F)cc2)N(Cc2ccco2)C3=O)c1 (stereo not drawn)	20µM*	26%	5%	i	-17%	?	-15%	?	-3%	13%	-26%	nt
O=C(CSc1c2c(nc3ccc(Cl)cc13)CCCC2)NCc1ccccc1Cl	11µM*	15%	-2%	i	22µM*	?	?	?	-1%	27%	?	nt
CC1=C(C(=O)Nc2ccccc2)C(c2cc(Br)ccc2F)n2ncc(C(=O)Nc3ccccc3)c2N1 (stereo not drawn)	2%	13%	-5%	i	-17%	20%	nt	nt	nt	nt	nt	nt

Screening data deposited in PubChem BioAssay by National Center for Advancing Translational Sciences (NCATS).
